PubChem BioAssay (EPA / NIEHS)
Inconclusive results are not listed. Activity calls are given as the source filed them. Rule for the calls, unless noted: active = hit-call score of the fitted dose curve at least 0.9, where 1 is the maximum; inactive = score below 0.9.

Assays:
[1] = target: Transcriptional activator Myb (Homo sapiens) (UniProt P10242); experiment: ATG_Myb_CIS: Attagene CIS-FACTORIAL HepG2 Assay for human Myeloblastosis (Myb) Proto-Oncogene Transcription Factor (AID 2282986); details: HepG2 Attagene CIS-FACTORIAL Myb reporter transcription; actives raise or lower the signal
Sequence of Transcriptional activator Myb (Homo sapiens) (P10242 whole entry, looked up): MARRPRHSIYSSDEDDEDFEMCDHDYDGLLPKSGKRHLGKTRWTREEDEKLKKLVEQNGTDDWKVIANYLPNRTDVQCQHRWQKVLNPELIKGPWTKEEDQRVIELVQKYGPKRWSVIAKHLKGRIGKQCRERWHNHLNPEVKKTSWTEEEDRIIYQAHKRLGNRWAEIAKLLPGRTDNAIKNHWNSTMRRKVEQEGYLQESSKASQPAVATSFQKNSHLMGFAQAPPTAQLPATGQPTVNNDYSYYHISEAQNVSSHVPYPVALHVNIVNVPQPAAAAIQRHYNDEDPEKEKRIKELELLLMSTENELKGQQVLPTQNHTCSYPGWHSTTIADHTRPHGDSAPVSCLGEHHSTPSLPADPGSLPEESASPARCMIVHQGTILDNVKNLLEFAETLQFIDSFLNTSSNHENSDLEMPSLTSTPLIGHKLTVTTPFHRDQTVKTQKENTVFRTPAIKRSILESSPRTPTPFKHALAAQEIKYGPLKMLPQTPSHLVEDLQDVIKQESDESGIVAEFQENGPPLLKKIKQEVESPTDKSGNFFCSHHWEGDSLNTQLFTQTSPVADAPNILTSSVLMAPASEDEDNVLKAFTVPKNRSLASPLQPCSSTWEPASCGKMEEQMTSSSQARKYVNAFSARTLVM
Procedure, shortened: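 HepG2, transient MRTU transfection (cis-element promoters, endogenous TF activity), 24 h compound exposure. Readout: reporter mRNA via RT-PCR, 6-FAM labeling, HpaI digest, capillary electrophoresis. Gain/loss fit vs DMSO.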

[2] = target: Nuclear respiratory factor 1 (Homo sapiens) (UniProt Q16656); experiment: ATG_NRF1_CIS: Attagene CIS-FACTORIAL HepG2 Assay for human Nuclear Respiratory Factor 1 (NRF1) Orphan Gene (AID 2282987); details: HepG2 NRF1 cis-element reporter, Attagene multiplex; actives raise or lower the signal
Sequence of Nuclear respiratory factor 1 (Homo sapiens) (Q16656 whole entry, looked up): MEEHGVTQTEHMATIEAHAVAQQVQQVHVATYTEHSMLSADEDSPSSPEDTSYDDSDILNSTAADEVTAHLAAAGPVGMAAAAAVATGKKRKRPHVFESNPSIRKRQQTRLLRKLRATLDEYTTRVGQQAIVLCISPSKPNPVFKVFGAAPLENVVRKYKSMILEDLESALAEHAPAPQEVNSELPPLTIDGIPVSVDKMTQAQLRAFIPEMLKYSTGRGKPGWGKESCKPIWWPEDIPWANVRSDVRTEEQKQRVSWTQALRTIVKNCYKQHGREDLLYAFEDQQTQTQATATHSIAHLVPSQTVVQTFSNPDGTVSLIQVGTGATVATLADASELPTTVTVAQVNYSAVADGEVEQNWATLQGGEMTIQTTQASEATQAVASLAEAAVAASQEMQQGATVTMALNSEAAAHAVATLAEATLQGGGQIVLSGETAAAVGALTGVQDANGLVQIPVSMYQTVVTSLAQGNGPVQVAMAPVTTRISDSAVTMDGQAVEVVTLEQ
Procedure, shortened: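 Endogenous NRF1-driven reporter transcription measured in transiently transfected human HepG2 liver cells. Readout: reporter mRNA by RT-PCR and capillary electrophoresis with fluorescence detection, 24 h post-dosing. Gain or loss of signal fitted relative to DMSO baseline.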

[3] = ATG_NFI_CIS: Attagene CIS-FACTORIAL HepG2 Assay for human Nuclear Factor I (NFI) (AID 2282989); details: HepG2 cis-regulatory reporter, NFI response element transcription; actives raise or lower the signal
Procedure, shortened: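 Multiplexed cis-reporter system in human HepG2 cells reports native TF activity as reporter mRNA induction 24 h post-dose. Fragments labelled with 6-FAM, HpaI-digested and resolved by capillary electrophoresis; activity fitted both directions versus DMSO.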

[4] = target: Myc proto-oncogene protein (Homo sapiens) (UniProt P01106); experiment: ATG_Myc_CIS: Attagene CIS-FACTORIAL HepG2 Assay for human Myelocytomatosis (Myc) Proto-Oncogene Transcription Factor (AID 2282990); details: HepG2, Attagene cis-reporter transcription factor activity; actives raise or lower the signal
Sequence of Myc proto-oncogene protein (Homo sapiens) (P01106 whole entry, looked up, the tested form may be a part): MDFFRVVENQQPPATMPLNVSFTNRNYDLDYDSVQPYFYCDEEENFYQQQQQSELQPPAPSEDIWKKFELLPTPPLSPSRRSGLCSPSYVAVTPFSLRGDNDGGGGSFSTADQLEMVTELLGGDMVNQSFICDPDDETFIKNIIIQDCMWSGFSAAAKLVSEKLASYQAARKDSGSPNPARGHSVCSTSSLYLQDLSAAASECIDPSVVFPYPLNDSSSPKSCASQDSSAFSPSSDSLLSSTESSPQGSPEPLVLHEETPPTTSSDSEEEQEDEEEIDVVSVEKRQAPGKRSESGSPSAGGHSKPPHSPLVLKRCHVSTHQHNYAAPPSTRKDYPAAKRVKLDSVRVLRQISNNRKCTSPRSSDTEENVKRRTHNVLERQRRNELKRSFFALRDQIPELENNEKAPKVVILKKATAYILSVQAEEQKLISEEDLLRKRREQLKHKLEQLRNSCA
Procedure, shortened: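 After 24 h chemical treatment of HepG2 cells carrying multiplexed cis-regulated reporter constructs, reporter transcripts quantified by RT-PCR and capillary electrophoresis of fluorescent fragments. Gain or loss fitted against DMSO baseline.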

[5] = ATG_NF_kB_CIS: Attagene CIS-FACTORIAL HepG2 Assay for human Nuclear Factor Kappa B (NF-kB) (AID 2282991); details: HepG2 Attagene cis-factorial NF-kB reporter mRNA; actives raise or lower the signal
Procedure, shortened: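 Read-out: reporter transcript levels quantified by RT-PCR plus capillary electrophoresis of 6-FAM-labelled, HpaI-cut fragments. Transfected HepG2 cells, 24 h compound exposure, endogenous NF-kB-driven cis element; gain or loss scored versus DMSO.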

[6] = ATG_NRF2_ARE_CIS: Attagene CIS-FACTORIAL HepG2 Assay for human Nuclear Factor Erythroid 2 Related Factor 2 (NFR2) response to Antioxidant Response Elements (ARE) (AID 2282992); details: HepG2 Attagene ARE/NRF2 reporter, transcription factor activity; actives raise or lower the signal
Procedure, shortened: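 Cis-factorial assay: transfected HepG2 reporter library, 24 h dosing, mRNA readout via RT-PCR/CE; DMSO-referenced bidirectional analysis.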

[7] = ATG_Oct_MLP_CIS: Attagene CIS-FACTORIAL HepG2 Assay for human Octamer-Binding Transcription Factor (Oct) (AID 2282993); details: HepG2 Attagene cis-factorial Oct reporter, mRNA; actives raise or lower the signal
Procedure, shortened: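 After 24 h compound exposure, transfected HepG2 cells were lysed for total RNA; reporter-specific cDNA was PCR-amplified, fluorescently labelled and sized by capillary electrophoresis. Bidirectional curve fitting used DMSO as baseline.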

[8] = target: Cellular tumor antigen p53 (Homo sapiens) (UniProt P04637); experiment: ATG_p53_CIS: Attagene CIS-FACTORIAL HepG2 Assay for human p53 Transcription Factor (AID 2282994); details: HepG2 p53 cis-element reporter, Attagene mRNA; actives raise or lower the signal
Sequence of Cellular tumor antigen p53 (Homo sapiens) (P04637 whole entry, looked up): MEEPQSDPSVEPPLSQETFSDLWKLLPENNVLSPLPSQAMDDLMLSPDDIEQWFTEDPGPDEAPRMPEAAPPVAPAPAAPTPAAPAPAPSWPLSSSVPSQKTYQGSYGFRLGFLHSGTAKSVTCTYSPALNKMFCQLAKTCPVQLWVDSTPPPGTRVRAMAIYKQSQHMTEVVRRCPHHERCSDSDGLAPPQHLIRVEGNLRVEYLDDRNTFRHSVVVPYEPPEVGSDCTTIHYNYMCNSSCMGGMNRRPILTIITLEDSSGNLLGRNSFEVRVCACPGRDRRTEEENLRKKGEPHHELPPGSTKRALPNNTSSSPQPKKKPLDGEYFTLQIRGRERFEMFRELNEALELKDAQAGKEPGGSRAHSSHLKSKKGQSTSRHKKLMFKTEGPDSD
Procedure, shortened: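 Using HepG2 hepatoma cells carrying cis-acting multiplexed reporters, mRNA induction is detected after a 24 h exposure. Gain- and loss-of-signal responses are fitted relative to DMSO-treated cells.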

[9] = BSK_3C_TissueFactor: BioMAP Diversity Plus: 3C Assay for Tissue Factor Biomarker Activity (AID 2282997); details: BioMAP 3C HUVEC, tissue factor biomarker readout; actives raise or lower the signal
Procedure, shortened: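 ELISA read-out of Tissue Factor levels on human umbilical vein endothelium collected 24 h after chemical dosing. Gain or loss of signal was fitted relative to DMSO.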

[10] = target: Nuclear receptor subfamily 4 group A member 2 (Homo sapiens) (UniProt P43354); experiment: ATG_NURR1_TRANS: Attagene TRANS-FACTORIAL HepG2 Assay for human Nuclear Receptor Related Protein 1 (NURR1) (AID 2282985; active = hit-call score of the fitted dose curve at least 0.9, where 1 is the maximum); details: HepG2 Attagene TRANS reporter, mRNA readout
Sequence of Nuclear receptor subfamily 4 group A member 2 (Homo sapiens) (P43354 whole entry, looked up, the tested form may be a part): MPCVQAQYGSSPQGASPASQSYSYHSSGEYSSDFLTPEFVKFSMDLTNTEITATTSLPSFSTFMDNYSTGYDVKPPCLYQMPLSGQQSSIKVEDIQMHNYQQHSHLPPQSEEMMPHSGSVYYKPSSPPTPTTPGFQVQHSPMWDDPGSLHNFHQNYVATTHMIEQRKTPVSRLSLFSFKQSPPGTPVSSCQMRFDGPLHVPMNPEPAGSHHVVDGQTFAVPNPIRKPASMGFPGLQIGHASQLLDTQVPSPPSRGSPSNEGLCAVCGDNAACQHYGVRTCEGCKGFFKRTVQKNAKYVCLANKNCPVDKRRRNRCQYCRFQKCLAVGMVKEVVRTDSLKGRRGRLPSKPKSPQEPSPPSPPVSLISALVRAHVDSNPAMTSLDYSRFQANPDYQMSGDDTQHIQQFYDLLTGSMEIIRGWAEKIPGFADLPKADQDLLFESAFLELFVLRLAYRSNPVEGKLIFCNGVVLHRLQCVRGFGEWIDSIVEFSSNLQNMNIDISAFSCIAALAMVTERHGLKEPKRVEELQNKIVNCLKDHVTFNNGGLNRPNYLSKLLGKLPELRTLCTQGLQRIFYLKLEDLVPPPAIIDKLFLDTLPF
Procedure, shortened: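 Transient transfection of HepG2, human liver cells, with multiple GAL4-UAS reporter transcription units. Cells dosed 24 h, RNA isolated, reverse-transcribed, PCR-amplified, FAM-labelled, HpaI-digested, sized by capillary electrophoresis. DMSO served as negative control.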

Structure (SMILES)	outcome [1]	outcome [2]	outcome [3]	outcome [4]	outcome [5]	AC50 [6]	outcome [7]	outcome [8]	outcome [9]	outcome [10]	AC50 [7]	outcome [6]	AC50 [9]	AC50 [10]
CCOC(=O)C(C)OC(=O)c1cc(Oc2ccc(C(F)(F)F)cc2Cl)ccc1[N+](=O)[O-] (configuration not stated)	inactive	inactive	inactive	inactive	inactive	17.2 µM (active)	inactive	inactive	inactive					
CC(C)Oc1cccc(NC(=O)c2ccccc2C(F)(F)F)c1	inactive	inactive	inactive	inactive		6.33 µM (active)			inactive	inactive	11.7 µM (active)			
CS(=O)(=O)c1cc(C(F)(F)F)ccc1C(=O)c1cnoc1C1CC1	inactive	inactive	inactive	inactive		19.1 µM (active)			inactive		50 µM (active)			
CN=C=S	inactive	inactive	inactive	inactive		13.8 µM (active)			inactive		26.1 µM (active)			
Cn1c(-c2ccccc2)cc(-c2ccccc2)[n+]1C	inactive	inactive	inactive	inactive			inactive	inactive	inactive			inactive		
Nc1cnn(-c2ccccc2)c(=O)c1Cl	inactive	inactive	inactive	inactive			inactive		inactive			inactive		
C=CCOC(=O)C(C)(C)OC(=O)c1cc(-n2c(=O)cc(C(F)(F)F)n(C)c2=O)ccc1Cl	inactive	inactive	inactive	inactive		21.9 µM (active)	inactive	inactive	inactive					
Clc1cccc(C(Cl)(Cl)Cl)n1	inactive	inactive	inactive	inactive			inactive		inactive			inactive		
CCCN(CC)CC1COC2(CCC(C(C)(C)C)CC2)O1 (configuration not stated)	inactive	inactive	inactive	inactive		5.91 µM (active)		inactive	inactive		14.5 µM (active)			
CC(C)C1(C)N=C(c2ncccc2C(=O)O)NC1=O (configuration not stated)	inactive	inactive	inactive	inactive			inactive	inactive	inactive			inactive		
COP(=S)(OC)SCn1nnc2ccccc2c1=O	inactive	inactive	inactive	inactive		25.1 µM (active)		inactive	inactive		12.8 µM (active)			
CC(C)N1C(=O)N(c2ccccc2)CSC1=NC(C)(C)C	inactive	inactive	inactive	inactive			inactive					inactive	22.9 µM (active)	
CN/C(=N\[N+](=O)[O-])NCc1cnc(Cl)s1	inactive	inactive	inactive	inactive			inactive		inactive			inactive		
CS(=O)(=O)c1ccc(C(=O)C2C(=O)CCCC2=O)c([N+](=O)[O-])c1	inactive	inactive	inactive	inactive			inactive		inactive	inactive		inactive		
COc1ccc(-c2ccccc2)cc1NNC(=O)OC(C)C	inactive	inactive	inactive	inactive		6.71 µM (active)			inactive	inactive	0.882 µM (active)			
O=C1C2CC=CCC2C(=O)N1SC(Cl)(Cl)Cl (configuration not stated)	inactive	inactive	inactive	inactive			inactive		inactive			inactive		
Cc1ccc(N=CN(C)C=Nc2ccc(C)cc2C)c(C)c1	inactive	inactive	inactive	inactive			inactive	inactive				inactive	32 µM (active)	
CCN(CC)c1nc(C)cc(OP(=S)(OC)OC)n1	inactive	inactive	inactive	inactive					inactive		8.94 µM (active)	inactive		62.9 µM (active)
CSC(=O)c1c(C(F)F)nc(C(F)(F)F)c(C(=O)SC)c1CC(C)C	inactive	inactive	inactive	inactive			inactive		inactive			inactive		13.5 µM (active)
Cc1cc(C)nc(Nc2ccccc2)n1	inactive	inactive	inactive	inactive	inactive	21.6 µM (active)			inactive		12 µM (active)			
N#Cc1c(Cl)cccc1Cl	inactive	inactive	inactive	inactive	inactive	13.7 µM (active)	inactive	inactive	inactive					
CC(C)(C)C(=O)C(Oc1ccc(Cl)cc1)n1cncn1 (configuration not stated)	inactive	inactive	inactive	inactive		20.3 µM (active)		inactive	inactive		19.4 µM (active)			
Nc1c(Cl)c(F)nc(OCC(=O)O)c1Cl	inactive	inactive	inactive	inactive			inactive		inactive	inactive		inactive		
CC(C)Nc1nc(Cl)nc(NC(C)C)n1	inactive	inactive	inactive	inactive			inactive		inactive	inactive		inactive		
COC(=O)N(C(=O)N1CO[C@@]2(C(=O)OC)Cc3cc(Cl)ccc3C2=N1)c1ccc(OC(F)(F)F)cc1	inactive	inactive	inactive	inactive		4.35 µM (active)			inactive	inactive	1.71 µM (active)			
CCOc1cc(C(C)(C)C)ccc1C1COC(c2c(F)cccc2F)=N1 (configuration not stated)	inactive	inactive	inactive	inactive		1.62 µM (active)					0.581 µM (active)		37 µM (active)	
